Results on seven compounds are retold here after PubChem BioAssay (Tox21).

The nature of test [1]: Nuclear factor erythroid 2-related factor 2/antioxidant responsive element (Nrf2/ARE) small molecule agonists: luciferase reporter gene qHTS assay in human keratinocytes (AID 1919969). Also: nearly all actives have a fitted effect of over 35% in size. Also: potency is read from the fitted curve at half-maximal effect. Background: Reporter assays use an easily measured gene product as a stand-in for the process of interest.
The target in test [2] is Gonadotropin-releasing hormone receptor (Homo sapiens) (UniProt P30968). The test is described as follows: Human gonadotropin-releasing hormone receptor (GnRHR) small molecule agonists, calcium flux assay in GnRHR-HEK293 cells (AID 1920063). Also: nearly all actives have a fitted effect of over 35% in size. In a few lines: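 Agonist activity was measured as intracellular calcium flux in HEK293 cells engineered to stably express human GnRHR. After dye loading for 1 hour at 37 C, compounds in DMSO were added and fluorescence was followed for 3 minutes.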
Chain of Gonadotropin-releasing hormone receptor (Homo sapiens) (P30968 whole entry, looked up): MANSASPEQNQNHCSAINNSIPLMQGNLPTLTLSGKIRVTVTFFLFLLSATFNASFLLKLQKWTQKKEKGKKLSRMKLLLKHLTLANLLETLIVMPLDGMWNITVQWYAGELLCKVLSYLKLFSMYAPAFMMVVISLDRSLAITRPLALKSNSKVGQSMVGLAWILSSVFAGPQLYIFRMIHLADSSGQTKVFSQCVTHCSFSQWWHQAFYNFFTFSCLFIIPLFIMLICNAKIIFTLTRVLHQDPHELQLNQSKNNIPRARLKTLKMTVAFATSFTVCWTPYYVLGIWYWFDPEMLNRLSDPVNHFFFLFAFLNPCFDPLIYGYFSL
In general terms: Calcium assays in cells follow changes in intracellular calcium, usually with a dye or a luminescent sensor.

The target of test [3] is KiSS-1 receptor (Homo sapiens) (UniProt Q969F8). The test is described as follows: Human kisspeptin (KISS1R) small molecule agonists, calcium flux assay in KISS1R-HEK293 cells (AID 1920064; active = well fitted activation curve with a large enough effect in the repeat runs). In outline:
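Agonist activity is monitored as intracellular calcium rise in engineered HEK293 cells carrying human KISS1R. Cells are dye-loaded for 1 h at 37 C before compound addition, and fluorescence is recorded for 3 min.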

Test [4] is described as follows: G protein-coupled receptor (GPCR) small molecule agonists, calcium flux assay: HEK293 wild type cell line counter screen (AID 1920065). In outline:
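Seed cells, incubate 18 h (37 C, 5% CO2); add calcium dye, 1 h at 37 C; pin-transfer compounds, ATP control or DMSO; read fluorescence 480/540 nm each second for 3 min.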

A short description of test [5]: p53 small molecule agonists, cell-based qHTS assay with human liver microsomes (AID 1963577). In a few lines: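 p53RE-bla cells, 4,000/well, compound added after 5 h, with human liver microsomes 0.5 mg/mL and NADPH 0.5 mg/mL final; 16 h at 37 C, then LiveBLAzer 2 h RT, fluorescence.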
In general terms: qHTS replaces the single test concentration by a dilution series.

The nature of test [6]: p53 small molecule agonists, cell-based qHTS assay with rat liver microsomes (AID 1963578). In a few lines: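 p53RE-bla cells, 4,000/well, pre-incubated 5 h, then given compounds plus rat liver microsomes (0.5 mg/mL final) and NADPH (0.5 mg/mL final). Incubation 16 h at 37 C; beta-lactamase reporter read by LiveBLAzer fluorescence after 2 h at room temperature.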
Test [7] in a line: p53 small molecule agonists, cell-based qHTS assay with human liver microsomes: qHTS cell viability counter screen (AID 1963579). Also: nearly all actives have a fitted effect of over 45% in size. In outline: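 p53RE-bla cells, 4,000/well, dosed 5 hours after plating, with human liver microsomes (0.5 mg/mL final) plus NADPH (0.5 mg/mL final), 16 hours at 37 C. Viability read as CellTiter-Glo luminescence after 30 min at room temperature.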
Test [8] in a line: p53 small molecule agonists, cell-based qHTS assay with rat liver microsomes: qHTS cell viability counter screen (AID 1963580). Also: nearly all actives have a fitted effect of over 45% in size. In a few lines:
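Cytotoxicity counter screen: intracellular ATP measured by CellTiter-Glo luminescence in the same wells as the beta-lactamase reporter read, on HCT-116 p53RE-bla cells exposed 16 h at 37 C to compounds with rat liver microsomes and NADPH, each 0.5 mg/mL final.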

Test [9] is described as follows: p53 small molecule agonists, cell-based qHTS assay: qHTS cell viability counter screen (AID 1963581). Also: nearly all actives have a fitted effect of over 45% in size. In a few lines:
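Viability was counter-screened in parallel with the p53 agonist reporter by measuring intracellular ATP luminescence in the same HCT-116 p53RE-bla wells after 16 h compound treatment at 37 C.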

Test [10] deals with 5-hydroxytryptamine receptor 2A (Homo sapiens) (UniProt P28223). The test is described as follows: 5-hydroxytryptamine receptor 2A (HTR2A) small molecule antagonists, cell-based qHTS assay (AID 1963586). Also: nearly all actives have a fitted effect of over 45% in size. In outline:
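CHO cells stably expressing human HTR2A were plated for 18 h at 37 C, then loaded with calcium dye for 1 h. Compounds were preincubated 5 min at room temperature before DOI (4 nM solution) was added. Kinetic fluorescence was read for 3 min.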

Test [11] shares this target. The test is described as follows: 5-hydroxytryptamine receptor 2A (HTR2A) small molecule agonists, cell-based qHTS assay (AID 1963587). Also: nearly all actives have a fitted effect of over 30% in size. In a few lines:
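CHO cells stably expressing human HTR2A, plated 18 h, loaded with calcium dye 1 h at 37 C. Agonist mode: compounds added and intracellular calcium fluorescence recorded kinetically for 2 min at 1 sec intervals.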

Test [12] concerns the target Muscarinic acetylcholine receptor M1 (Homo sapiens) (UniProt P11229). The test is described as follows: Cholinergic receptor muscarinic 1 (CHRM1) small molecule antagonists, cell-based qHTS assay (AID 1963588). Also: nearly all actives have a fitted effect of over 40% in size. Also: potency is read from the fitted curve at half-maximal effect. In a few lines: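 Compounds were tested at 15 concentrations in three independent runs. Dye-loaded CHRM1-CHO cells were exposed 5 min at room temperature before stimulation by acetylcholine added at 50nM. Intracellular calcium was read kinetically on FDSS for 3 min.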

Test [13] shares this target. The experiment in a line: Cholinergic receptor muscarinic 1 (CHRM1) small molecule agonists, cell-based qHTS assay (AID 1963589). Also: nearly all actives have a fitted effect of over 35% in size. In outline:
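Cells were plated and incubated 18 h at 37 C/5% CO2, loaded with calcium dye for 1 h at 37 C, then treated with compounds in DMSO. Fluorescence was recorded kinetically at 1 sec intervals.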

Test [14] can be described thus: cAMP Responsive Elements (CRE) small molecule agonists, cell-based qHTS assay (AID 1963590). In outline: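 Cells carrying a CRE-driven beta-lactamase reporter (HEK 293T) are seeded, incubated overnight (18 h), and treated with test compounds for 3 h at 37 C; reporter activity is then detected with a FRET substrate after 2 h at room temperature.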
A short description of test [15]: cAMP Responsive Elements (CRE) small molecule antagonists, cell-based qHTS assay (AID 1963591; active = well fitted inhibition curve with a large enough effect in the signal ratio in the repeat runs, not every such curve was filed as active; the % refers to the signal ratio). In outline:
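Cells (CRE-bla HEK 293T, DMEM with 10% dialyzed FBS and 25 mM HEPES) are seeded and incubated 18 h. Compounds are added with NKH477 agonist at 0.25 uM final for 3 h, then FRET substrate for 2 h.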

The target in test [16] is Beta-2 adrenergic receptor (Homo sapiens) (UniProt P07550). The experiment in a line: Adrenergic beta2 receptor (ADRB2) small molecule antagonists, cell-based qHTS assay (AID 1963592). Also: series mostly up to about 92 µM; nearly all actives have a fitted effect of over 50% in size. In a few lines:
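Assay format: CHO-ADRB2 cells, 18-20hr seeding at 37C/5% CO2, then compound plus 1nM isoproterenol agonist mix for 0.5hr RT. Homogeneous time-resolved fluorescence cAMP detection after 1hr, expressed as 665/615 nm ratio.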

For test [17] the target is unchanged. The experiment in a line: Adrenergic beta2 receptor (ADRB2) small molecule agonists, cell-based qHTS assay (AID 1963593).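 Also: CHO cells stably overexpressing human ADRB2.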 In a few lines:
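CHO cells stably over-expressing ADRB2 were plated overnight at 37C, then dosed with compounds plus a stimulation mix containing 100uM IBMX and 25uM Ro-20-1724 for 0.5hr at room temperature. cAMP was measured by HTRF competition, 1hr.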

Test [18] concerns the target D(2) dopamine receptor (Homo sapiens) (UniProt P14416). The experiment in a line: Dopamine D2 receptor (DRD2) small molecule antagonists, cell-based qHTS assay (AID 1963595; active = well fitted inhibition curve with a large enough effect in the signal ratio in the repeat runs, with a control signal flat; the % refers to the signal ratio). In outline: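 HEK293 cells stably expressing DRD2, preincubated with 0.1 mM Ro20-1724 and compounds 10 min, were stimulated with 200 nM NKH477 plus 12 nM quinpirole for 30 min at room temperature; cAMP measured by HTRF (665/620 nm).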

The nature of test [19]: p53 small molecule agonists, cell-based qHTS assay (AID 1963582; active = well fitted activation curve with a large enough effect in the signal ratio in the repeat runs, not every such curve was filed as active; the % refers to the signal ratio). In a few lines:
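Cells carrying a p53-responsive bla reporter are treated with test compounds for 16 h at 37 C; beta-lactamase activity is then detected with LiveBLAzer B/G FRET substrate after 2 h at room temperature.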

Test [20] deals with D(2) dopamine receptor (Homo sapiens) (UniProt P14416). The test is described as follows: Dopamine D2 receptor (DRD2) small molecule agonists, cell-based qHTS assay (AID 1963594). Also: nearly all actives have a fitted effect of over 35% in size. In a few lines: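 HEK293 cells stably expressing human DRD2, pre-treated with PDE inhibitor Ro20-1724 (0.1 mM final) and compound 10 min at room temperature, then stimulated with NKH477 (200nM […]) for 30 min. cAMP read by HTRF (665/620 nm).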
Chain of D(2) dopamine receptor (Homo sapiens) (P14416 whole entry, looked up): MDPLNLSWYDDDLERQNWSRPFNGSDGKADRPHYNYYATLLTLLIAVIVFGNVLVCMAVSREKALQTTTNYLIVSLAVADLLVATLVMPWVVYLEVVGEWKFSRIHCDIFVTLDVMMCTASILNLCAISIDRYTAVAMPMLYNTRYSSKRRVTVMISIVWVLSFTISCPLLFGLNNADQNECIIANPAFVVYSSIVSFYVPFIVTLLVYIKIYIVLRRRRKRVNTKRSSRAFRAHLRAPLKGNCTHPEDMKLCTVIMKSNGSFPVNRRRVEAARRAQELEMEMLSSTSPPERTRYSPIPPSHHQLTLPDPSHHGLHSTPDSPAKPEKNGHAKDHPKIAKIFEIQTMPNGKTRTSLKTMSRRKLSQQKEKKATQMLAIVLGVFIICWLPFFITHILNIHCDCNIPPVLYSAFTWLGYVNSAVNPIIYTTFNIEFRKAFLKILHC

Molecules are shown by their SMILES. “And” between values parts separate entries of the source, which are not always exact repeats. Equal entries are not always repeated. Values without a mark were called inactive. Inconclusive results are not listed. The source made the active and inactive calls. Unless noted, calls follow the shape of the full dose curve.

Chain of 5-hydroxytryptamine receptor 2A (Homo sapiens) (P28223 whole entry, looked up): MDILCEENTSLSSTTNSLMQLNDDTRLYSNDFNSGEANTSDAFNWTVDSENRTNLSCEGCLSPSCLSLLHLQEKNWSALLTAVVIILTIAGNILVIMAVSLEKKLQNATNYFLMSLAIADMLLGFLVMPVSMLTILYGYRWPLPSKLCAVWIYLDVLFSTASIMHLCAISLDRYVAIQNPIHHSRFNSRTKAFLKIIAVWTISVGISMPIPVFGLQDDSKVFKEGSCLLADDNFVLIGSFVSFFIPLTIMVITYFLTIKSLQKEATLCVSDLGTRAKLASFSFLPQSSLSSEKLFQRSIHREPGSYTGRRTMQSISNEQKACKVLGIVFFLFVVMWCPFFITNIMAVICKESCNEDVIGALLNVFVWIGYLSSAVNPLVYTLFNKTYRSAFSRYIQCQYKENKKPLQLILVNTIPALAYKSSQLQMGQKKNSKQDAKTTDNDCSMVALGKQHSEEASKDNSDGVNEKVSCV
Chain of KiSS-1 receptor (Homo sapiens) (Q969F8 whole entry, looked up): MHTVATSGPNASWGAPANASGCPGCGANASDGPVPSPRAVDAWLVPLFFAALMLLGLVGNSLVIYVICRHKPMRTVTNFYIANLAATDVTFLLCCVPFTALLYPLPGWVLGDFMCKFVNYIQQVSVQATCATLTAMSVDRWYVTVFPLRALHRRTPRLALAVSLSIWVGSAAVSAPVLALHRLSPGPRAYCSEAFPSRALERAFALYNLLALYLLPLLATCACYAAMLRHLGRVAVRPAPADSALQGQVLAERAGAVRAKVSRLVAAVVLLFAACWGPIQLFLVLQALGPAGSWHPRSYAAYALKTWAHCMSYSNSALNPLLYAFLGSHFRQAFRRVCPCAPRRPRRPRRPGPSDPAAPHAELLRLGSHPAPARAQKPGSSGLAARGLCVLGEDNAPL
Chain of Muscarinic acetylcholine receptor M1 (Homo sapiens) (P11229 whole entry, looked up): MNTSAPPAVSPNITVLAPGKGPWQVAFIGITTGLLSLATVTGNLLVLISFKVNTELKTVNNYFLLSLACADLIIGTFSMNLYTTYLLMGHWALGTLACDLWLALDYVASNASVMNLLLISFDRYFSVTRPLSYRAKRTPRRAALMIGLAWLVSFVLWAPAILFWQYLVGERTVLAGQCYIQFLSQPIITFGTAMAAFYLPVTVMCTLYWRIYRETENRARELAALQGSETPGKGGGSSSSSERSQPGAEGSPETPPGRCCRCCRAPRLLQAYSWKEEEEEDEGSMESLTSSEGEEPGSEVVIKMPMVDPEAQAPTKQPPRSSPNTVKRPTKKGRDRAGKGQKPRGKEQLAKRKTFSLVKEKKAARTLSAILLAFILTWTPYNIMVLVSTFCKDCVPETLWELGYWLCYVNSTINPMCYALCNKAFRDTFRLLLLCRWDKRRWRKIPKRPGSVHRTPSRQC
Chain of Beta-2 adrenergic receptor (Homo sapiens) (P07550 whole entry, looked up): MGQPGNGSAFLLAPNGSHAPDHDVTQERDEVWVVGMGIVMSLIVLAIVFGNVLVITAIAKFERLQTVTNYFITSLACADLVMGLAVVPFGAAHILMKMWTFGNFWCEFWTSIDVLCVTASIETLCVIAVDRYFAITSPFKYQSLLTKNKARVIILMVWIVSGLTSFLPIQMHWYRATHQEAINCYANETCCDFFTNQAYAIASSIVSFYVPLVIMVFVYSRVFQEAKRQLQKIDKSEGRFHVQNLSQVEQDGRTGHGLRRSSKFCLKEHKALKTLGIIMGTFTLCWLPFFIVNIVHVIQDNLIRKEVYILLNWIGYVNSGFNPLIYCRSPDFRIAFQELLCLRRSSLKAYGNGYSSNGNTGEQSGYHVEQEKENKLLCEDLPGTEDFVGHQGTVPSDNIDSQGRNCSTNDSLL

Regarding `CCCCCCCCCCCCN1CCCC1=O`, the Potency result in test [1], in [2], in test [3], in test [4], in [5] and in test [6] was “inactive” throughout. Besides, the Potency entry in [7], in test [8], in test [9], in test [10], in [11] and in test [12] was “inactive” in each case. Besides, the Potency result in test [13], in [14], in test [15], in test [16], in [17] and in [18] was “inactive” each time.

Turning to `CCCCCCCC/C=C\CCCCCCCC(=O)N(C)CC(=O)O`, the Potency in [1] is 54.5 µM (active). Also, the Potency entry in test [2], in test [3], in test [4], in [5], in test [6] and in test [7] was “inactive” in each case. The Potency entry in [8], in test [19], in [10], in [12], in test [13] and in test [16] was “inactive” in each case. Further, the Potency entry in [17] and in test [20] was “inactive” each time.

As for `O=c1cc(-c2ccc(O)cc2)oc2cc(O)cc(O)c12`, in [1], the Potency is 8.75 µM (active) and 9.69 µM (active). The Potency entry in test [2], in test [3], in test [4], in test [5], in [6] and in test [7] was “inactive” throughout. Further, the Potency result in test [8], in test [9], in [11], in test [12], in test [13] and in [16] was “inactive” in each case. For the same compound, the Potency result in [18] is “inactive”.

`CCCCN(CCCC)C(=S)SSC(=S)N(CCCC)CCCC`: the Potency in test [1] is 1.52 µM (active). Besides, the Potency entry in test [2], in test [3], in [4], in [5], in test [6] and in test [7] was “inactive” each time. The Potency result in test [9], in test [19], in test [10], in test [11], in [12] and in test [13] was “inactive” throughout. Besides, the Potency result in test [15], in test [16], in test [20] and in test [18] was “inactive” in each case.

For `Cc1cccc(O)c1N`, the Potency in test [1] is 30.9 µM (active). Besides, the Potency result in test [2], in [3], in [4], in test [5], in test [6] and in [7] was “inactive” in each case. Besides, the Potency entry in test [8], in test [19], in [10], in test [11], in test [12] and in test [13] was “inactive” in each case. The Potency entry in test [15], in test [16], in test [20] and in test [18] was “inactive” in each case.

As to `CC1CCCCN1CCCOC(=O)c1ccc(OC2CCCCC2)cc1` (centres undefined), the Potency result in test [1], in test [2], in test [3], in [4], in test [5] and in [6] was “inactive” each time. The Potency entry in test [7], in test [8], in test [9], in test [13], in test [14] and in test [15] was “inactive” in each case. In addition, the Potency result in [16] and in [18] was “inactive” each time. Further, the Potency in [12] is 0.365 µM (active).

Regarding `CCCCCCCCCCCCCCCS(=O)(=O)Oc1ccccc1`, the Potency entry in test [1], in test [2], in [3], in [4], in test [5] and in test [6] was “inactive” throughout. The Potency entry in [7], in [9], in test [19], in test [10], in test [11] and in test [12] was “inactive” each time. The Potency entry in test [13], in test [14], in [15], in test [16], in [20] and in test [18] was “inactive” throughout.
